HT1080 IDH1KD tx – toxicity to HT-1080 IDH1 knockdown cells (counter line); Potency, µM (doses to about 46.1 µM), usual class: cytotoxic; HT-1080 IDH1 knockdown viability, ATP luminescence, 48 h; 360,000 compounds, 2% hits; AID 686971
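Knockdown cells (IDH1KD HT-1080) received compounds 2 h after plating at 750 cells/well and were kept 48 h at 37 °C in 5% FBS RPMI. A CellTiter-Glo luminescence read gave % activity for curve fitting.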
HT1080NT lethal – kills 2HG-producing HT-1080-NT fibrosarcoma cells | HT-1080-NT fibrosarcoma viability, CellTiter-Glo ATP luminescence, 48 h | AID 686970 | Potency, µM (doses to about 46.1 µM), usual class: cytotoxic | 360,000 compounds, 1.6% hits;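 also: NT is the 2HG producing partner of a matched IDH1 knockdown line; nearly all actives have a fitted effect of over 55% in size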
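Viability by CellTiter-Glo luminescence after 48 h compound exposure at 37C of HT-1080-NT cells (750/well, RPMI, 5% FBS). % activity scaled between DMSO wells and medium-only wells, then curve-fitted and categorized by curve class.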
IL1B secr inh – inhibitors of inflammasome signaling (IL-1 beta secretion); AID 743279; THP-1 LPS/ATP IL-1B secretion, AlphaLISA, 16 h; hits give low values; 360,000 compounds, 4.7% hits; activity change, % at 57.5 µM; in the data active = activity change below about -50%; inconclusive = mostly about -30% to -49%
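Secreted IL-1B measured by AlphaLISA bead assay after 16 h compound exposure of THP-1 cells; compounds (final up to 57.5 uM) added 1 h before LPS (250 ng/mL) and ATP (1.25 mM) stimulation; lower signal means less secretion.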
12-LOX inh – blocks human arachidonate 12S-lipoxygenase. 580,000 compounds, 1.1% hits. P18054. purified 12hLO, xylenol orange hydroperoxide absorbance. AID 1671190. Potency, µM (highest dose often 108 µM), most hits filed as inhibitors
Target sequence (P18054 whole entry, looked up): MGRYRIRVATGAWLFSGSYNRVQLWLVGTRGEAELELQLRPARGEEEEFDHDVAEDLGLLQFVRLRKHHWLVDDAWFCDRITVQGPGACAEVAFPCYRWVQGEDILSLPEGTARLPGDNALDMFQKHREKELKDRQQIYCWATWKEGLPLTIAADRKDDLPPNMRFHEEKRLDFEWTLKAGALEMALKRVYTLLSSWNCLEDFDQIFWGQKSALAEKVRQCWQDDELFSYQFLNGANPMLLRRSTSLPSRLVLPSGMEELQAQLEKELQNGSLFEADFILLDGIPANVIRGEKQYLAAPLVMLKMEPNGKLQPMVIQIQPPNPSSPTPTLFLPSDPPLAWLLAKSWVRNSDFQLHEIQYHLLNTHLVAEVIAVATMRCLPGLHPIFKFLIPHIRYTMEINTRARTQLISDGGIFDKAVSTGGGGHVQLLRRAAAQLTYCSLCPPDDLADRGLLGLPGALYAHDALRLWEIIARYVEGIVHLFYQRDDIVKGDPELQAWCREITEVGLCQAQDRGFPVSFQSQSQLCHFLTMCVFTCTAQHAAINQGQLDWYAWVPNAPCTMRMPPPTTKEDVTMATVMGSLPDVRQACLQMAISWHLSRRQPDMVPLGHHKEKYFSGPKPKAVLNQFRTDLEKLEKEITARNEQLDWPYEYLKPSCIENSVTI
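Purified human 12hLO at 150 nM in 25 mM Hepes, 0.01% Triton X-100, pH 7.0, preincubated 15 min at room temperature with compound. Reaction started with 40 uM arachidonic acid, 30 min at room temperature. Hydroperoxide measured by Fe-xylenol orange, 573/405 nm absorbance ratio.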
DT40 TDP1 CPT – growth inhibition of DT40 Tdp1-/-;hTDP1 cells with camptothecin (screen for TDP1 inhibitors); chicken DT40 Tdp1-/-;hTDP1 cells + 20 nM CPT, ATP luminescence, 48 h; Potency, µM (top dose mostly 46.2 µM), actives largely listed as inhibitors; 420,000 compounds, 12% hits; AID 686979; also: nearly all actives have a fitted effect of over 55% in size
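Chicken DT40 Tdp1-/- cells complemented with human TDP1, 400 cells/well, exposed to compounds plus 20 nM camptothecin for at least 48 h at 37 C; viability read as ATP content by CellTiter-Glo luminescence.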
DT40 TDP1 no CPT – qHTS for Inhibitors of human tyrosyl-DNA phosphodiesterase 1 (TDP1): qHTS in cells in absence of CPT; DT40 Tdp1-/- hTDP1 cells, no CPT, ATP luminescence, 48 h; Potency, µM (doses to about 46.2 µM), most hits filed as inhibitors; 420,000 compounds, 15% hits; also: nearly all actives have a fitted effect of over 55% in size
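Cells were dispensed at 400 per well, compounds added by pin tool, plates incubated ≥48 hr at 37 °C, then CellTiter-Glo added for 30 min at room temperature before luminescence reading. Line: DT40 Tdp1-/- complemented with hTDP1; camptothecin omitted.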
Numbers stand for hits; - = inactive; ? = inconclusive; . = no result shown. Only a selection was taken, and hits are over-represented in it overall. Unless noted, calls follow the shape of the dose curve; as a rule, active = well fitted curve in the direction sought with a large enough effect; inconclusive = small, poorly fitted or top-dose-only effect, or another doubt; inactive = no such curve, though single readings can be large; an effect the other way counts as inactive or inconclusive.

SMILES | HT1080 IDH1KD tx | HT1080NT lethal | IL1B secr inh | 12-LOX inh | DT40 TDP1 CPT | DT40 TDP1 no CPT
CC(Oc1cccc(Cl)c1)C(=O)NCc1ccc(S(N)(=O)=O)cc1 (stereo unspecified) | - | - | - | - | ? | 26µM
CC1CCC2(CC1)NC(=O)N(CC(=O)N1CCCc3ccccc31)C2=O (stereo unspecified) | . | . | . | - | . | .
Cc1ccc(NC(=S)N2CCN(Cc3ccc4c(c3)OCO4)CC2)c(C)c1 | - | - | - | - | - | -
CN1C(=O)c2ccccc2Sc2ccc(NC(=O)N3CCN(c4cccc(Cl)c4)CC3)cc21 | . | . | . | - | 7.3µM | 5.2µM
Cc1cc(N)n(-c2nc(-c3cccnc3)nc3ccccc23)n1 | - | - | ? | - | 26µM | 18µM
Clc1ccc(-n2ncc3c(NC4CCCC4)ncnc32)cc1 | . | . | . | ? | 16µM | 16µM
O=C(CCn1ccn2nc3c(c2c1=O)CCCC3)N1CCC(Cc2ccccc2)CC1 | . | . | . | - | . | .
NC1=NC(=O)/C(=C\c2cccnc2)S1 | - | - | - | ? | ? | -
Cc1cccc(N2CCN(C(=O)C3CCN(C(=O)c4cc5sccc5n4C)CC3)CC2C)c1 (stereo unspecified) | . | . | . | - | 13µM | 5.2µM
O=C1/C(=C/c2cccnc2)CC/C1=C\c1cccnc1 | - | - | -87 | - | ? | ?
Cc1nc2ncccn2c1-c1csc(Nc2ccccc2)n1 | - | - | - | ? | 16µM | 18µM
Cn1cccc1CN1CCC2(CN[S+](=O)([O-])c3ccccc3N2)C1 (stereo unspecified) | . | . | . | - | . | .
Cc1ccc(S(=O)(=O)N2CCOCC2)cc1C(=O)N(Cc1ccco1)C1CCS(=O)(=O)C1 (stereo unspecified) | . | . | . | - | . | .
CC(/C=N/NC(=S)Nc1cccc(S(=O)(=O)N(C)C)c1)c1ccccc1 (stereo unspecified) | - | - | - | - | ? | ?
Cn1c(Cn2c(=O)sc3ccccc32)nnc1SCC(=O)NC1CCCCC1 | - | - | - | . | - | -
CCOC(=O)[C@]12CCC=C1N(Cc1ccccc1)C(=O)[C@H](CC(=O)NCc1ccccc1)C2 | - | - | - | ? | ? | 16.4µM
Cc1ccn2c(NC3CCCCC3)c(C(C)C)nc2c1 | - | - | - | ? | - | -
O=C(Nc1nc(-c2ccccn2)cs1)c1cc(S(=O)(=O)N2CCOCC2)ccc1F | ? | ? | - | ? | 2.6µM | 2.3µM
OC[C@H](Cc1ccccc1)Nc1nc(Oc2ccc3c(c2)CCC3)nc2c1ncn2Cc1ccc(-c2ccccc2)cc1 | . | . | . | - | . | .
CCn1c(=NC(=O)CSC(C)=O)sc2cc(F)ccc21 | - | - | - | - | ? | 18µM
COc1ccc(NC(=O)COc2cccc3c2OC(C)(C)C3)c(OC)c1 | - | - | - | - | ? | 16µM
CC(C)(C)c1ccc(S(=O)(=O)/N=C2\C=C(NS(=O)(=O)c3ccccc3)C(=O)c3ccccc32)cc1 | 16µM | 23µM | - | 25µM | 21µM | 21µM
Cc1cc(C)nc(NN2C(=O)/C(=C/c3ccccc3)SC2=S)n1 | - | - | - | - | - | ?
N#Cc1ccc(C(=O)Nc2ccc3c(c2)N(C2CCCC2)C(=O)c2ccccc2S3)cc1 | . | . | . | - | 23.1µM | 18.4µM
CC1CCN(CCCNS(=O)(=O)c2ccc3c(c2)CCN3C(=O)C2CC2)CC1 | - | - | - | - | - | -
SMILES | HT1080 IDH1KD tx | HT1080NT lethal | IL1B secr inh | 12-LOX inh | DT40 TDP1 CPT | DT40 TDP1 no CPT
Cc1ccc2cccc(N)c2n1 | - | - | - | - | - | -
O=C(NCC(c1cccnc1)N1CCc2ccccc21)c1cccc(Br)c1 (stereo unspecified) | . | . | . | - | ? | 13µM
CC(C)C[C@@]12C(=O)N(c3cccc(F)c3)C(=O)N1[C@H](c1ccc(Br)cc1)[C@@H]1C(=O)N(C(C)(C)C)C(=O)[C@@H]12 | - | - | - | - | ? | 20.6µM
CC(Oc1ccc(F)cc1)C(=O)Nc1nc(-c2ccc(F)cc2)ns1 (stereo unspecified) | . | . | . | ? | ? | 13µM
CC(Cc1c[nH]c2ccccc12)NC(N)=O (stereo unspecified) | - | - | - | - | - | -
Cc1noc(-c2cn(C3CCCN(C(=O)c4ccc(Cl)s4)C3)nn2)n1 (stereo unspecified) | . | . | . | - | . | .
COc1ccc(Nc2ncnc3sc(-c4ccccc4)cc23)cc1 | - | - | - | ? | - | ?
COc1cc(/C=N/N=C(N)N)ccc1OCc1ccc(Cl)cc1 | ? | ? | -94.1 | ? | 6.51µM | 5.8µM
C/C(=N\Nc1cccc2cccnc12)c1ccccn1 | - | ? | - | - | 0.73µM | 0.92µM
O=C(CCc1ncc(-c2c(F)cccc2F)o1)NC1CCN(Cc2ccccc2)C1 (stereo unspecified) | . | . | . | - | . | .
OC1(c2csc(CN3CCOCC3)n2)CCN(C2CCCC2)CC1 | . | . | . | - | . | .
COc1ccc(-c2nnc3ccc(SCC(=O)N4CCCCCC4)nn23)cc1OC | - | - | -65 | - | - | ?
O=C(O)COCC(=O)N1Cc2[nH]cnc2C[C@H]1c1nc(Cc2ccccc2)no1 | . | . | . | - | . | .
CCOc1ccc(-n2c(Cc3ccccc3)nnc2SCc2nc(-c3ccccc3OC)no2)cc1 | . | . | . | - | ? | 16.4µM
COc1cc(Nc2nn(-c3ccc(OC(F)(F)F)cc3)nc2C(C)=O)cc(OC)c1 | . | . | . | - | - | -
COc1ccccc1N1CCN(C(=O)Nc2ccc(F)c(Cl)c2)CC1 | - | - | - | - | - | ?
NC(=O)CCN(Cc1ccccc1)C(=O)NCC(F)(F)F | . | . | . | - | . | .
Cc1ccc(C2=C(O)C(=O)N(c3ccc(F)cc3)C2c2ccccc2)cc1 (stereo unspecified) | . | . | . | - | . | .
COc1ccc(NC(=O)C(=O)c2cn(CC(=O)N3CCCC3)c3ccccc23)cc1OC | - | - | - | - | 16µM | 13µM
CC(C)CCNC(=O)NC(=O)CCl | . | . | . | 28µM | . | .
Cc1[nH]n2c(=O)cc(-c3ccc(Cl)cc3)nc2c1-c1ccccc1 | . | . | . | 40µM | 0.65µM | 0.92µM
O=c1c2c3c(sc2n2cnnc2n1-c1ccccc1)CCCCC3 | . | . | . | - | . | .
CCN(CCn1cccn1)Cc1cn[nH]c1-c1ccc(-c2ccccc2)cc1 | - | - | - | - | ? | 23.1µM
CCOC(=O)c1cnc(SC2CC(=O)N(c3ccc(OC)c(OC)c3)C2=O)nc1N (stereo unspecified) | - | - | - | - | 21µM | ?
Cn1c(=O)c2ccccc2n(C)c1=O | . | . | . | - | . | .
